PubChem BioAssay (NCATS)
Values joined by “and” are separate entries in the source; they are usually repeats but may differ in a detail not shown here. Equal entries are not always repeated. Inconclusive results are not listed. Entries that show only a call come without a potency. Active and inactive are the calls of the source. Unless noted, calls come from the whole dose curve; as a rule, active = well fitted curve in the direction sought with a large enough effect; inconclusive = small, poorly fitted or top-dose-only effect, or another doubt; inactive = no such curve, though single readings can be large; an effect the other way counts as inactive or inconclusive. Bridge positions count the residues as written; N and C are the ends. Square brackets hold non-standard residues; d marks the D form. Peptide text beside a SMILES is read from it. * marks the point of attachment. Octanoyl(6-Me) = CCC(C)CCCCC(=O)*; Dab = NCC[CH](N)C(=O)O

How the values were obtained:
[1] = target: Cytochrome P450 3A4 (Homo sapiens) (UniProt P08684); test: qHTS Assay for Inhibitors and Substrates of Cytochrome P450 3A4 (AID 884); note: nearly all actives have a fitted effect of over 50% in size; note: potency is the fitted concentration of half-maximal effect
Summary of the method: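 20 nM human CYP3A4 with 25 uM Luciferin-PPXE (at KM) in 200 mM KPO4, preincubated 10 min with compound; NADPH regeneration started a 60 min RT reaction. Luciferin detected by luminescence, normalized to 57 uM ketoconazole as full inhibition.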

[2] = qHTS drug screen for cell cycle checkpoint inhibitors in PARPi-resistant BRCA-mutant ovarian cancer cell lines. (AID 1963452; calls by dose curve; note: potency is the fitted concentration of half-maximal effect); conditions: PEO1/OlaR viability, CellTiter-Glo luminescence, 96 h; for Z-AUC: stronger effect = lower value
Summary of the method: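 PEO1, PEO4 and PEO1/OlaR ovarian cancer cells, 600 per well, exposed 96 h at 37C to a dilution series. Viability read by CellTiter-Glo luminescence, normalized to DMSO and empty wells; activity summarized as Z-AUC.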

[3] = Cellular Toxicity (caspase-3) SHSY5Y (AID 657)
Summary of the method: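 SH-SY5Y human neuroblastoma cells (1500/well) were treated with compounds for 16 h at 37 °C, then Caspase-Glo 3/7 luminescence was read after 1 h at room temperature. Data normalized to DMSO and 10 uM staurosporine; AC50 from Hill fits.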

[4] = Cellular Toxicity (caspase-3) SK-N-SH (AID 661)
Summary of the method: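 Human SK-N-SH neuroblastoma cells, 1500/well, were exposed to compounds for 16 hours at 37 °C. Caspase-Glo 3/7 luminescence was normalized to DMSO (basal) and 10 uM staurosporine (100%), and AC50 came from a Hill fit.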

[5] = Cellular Toxicity (caspase-3) NIH 3T3 (AID 666);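 note: caspase signal read after 16 h compound exposure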
Summary of the method: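 Mouse NIH 3T3 fibroblasts (1000/well) treated 16 h at 37 C; caspase-3/7 activity measured by Caspase-Glo 3/7 luminescence after 20 min. Normalized to DMSO and 100 uM tamoxifen; AC50 from Hill fits.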

[6] = MultiTox-Fluor Cytotoxicity Assay - LYMP1-001 - Live Cells (AID 947)
[7] = MultiTox-Fluor Cytotoxicity Assay - LYMP1-002 - Dead Cells (AID 960); note: nearly all actives have a fitted effect of over 60% in size
Summary of the method: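 Human lymphoblastoid LYMP1-002 cells, 2500/well, treated 16 h at 37 C; dead-cell protease cleavage of bis-AAF-R110 read by fluorescence (485/520); normalized to DMSO and 15 uM tetraoctylammonium bromide; AC50 from Hill fit.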

[8] = Cell Viability - LYMP2-004 (AID 966); note: nearly all actives have a fitted effect of over 65% in size
Summary of the method: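 Lymphoblastoid LYMP2-004 cells, 2500 per well, were preincubated for 5 hr and then treated with compound for 24 h at 37 C in complete medium. Viability was read as cellular ATP by CellTiter-Glo luminescence, and AC50 values were taken from Hill fits to concentration-response data.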

[9] = Cell Viability - LYMP2-005 (AID 967); note: series mostly up to about 92 µM
Summary of the method: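 CellTiter-Glo luminescence (cellular ATP) read-out; LYMP2-005 lymphoblastoid cells, 2500/well, 5 h pre-incubation, then 24 h compound exposure at 37 C in complete medium. Tetraoctylammonium bromide positive control; AC50 by standard Hill fit.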

[10] = Cell Viability - LYMP2-009 (AID 968); note: series mostly up to about 92 µM; nearly all actives have a fitted effect of over 55% in size
[11] = Cell Viability - LYMP2-008 (AID 980); note: nearly all actives have a fitted effect of over 60% in size
Summary of the method: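 LYMP2-008 lymphoblastoid cells (2500/well) plated 5 h, then treated 24 h at 37 C in complete medium. Viability read as intracellular ATP by CellTiter-Glo luminescence after 30 min at room temperature; AC50 from Hill fits.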

[12] = target: Peroxisome proliferator-activated receptor gamma (Homo sapiens) (UniProt P37231); test: qHTS assay for small molecule agonists of peroxisome proliferator-activated receptor gamma signaling (AID 588536; active = well fitted curve in the direction sought with a large enough effect in the signal ratio, with a control signal flat, not every such curve was filed as active; the % refers to the signal ratio)
Summary of the method: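 HEK293 UAS-bla reporter line, 1% charcoal/dextran FBS; titration, 16 h, 37 C; CCF4 loading 2 h RT; fluorescence 460/530 nm. Normalized to rosiglitazone 2 uM = 100%, DMSO = 0%.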

[13] = target: Vitamin D3 receptor (Homo sapiens) (UniProt P11473); test: qHTS assay for small molecule agonists of vitamin D receptor signaling (AID 588543; calls by dose curve)
Summary of the method: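 GeneBLAzer VDR-UAS-bla HEK293T cells in 2% charcoal-stripped FBS medium were dosed with compound titrations for 16 h at 37 °C; CCF4 β-lactamase readout (405 nm ex, 460/530 nm em). EC50 and efficacy from Hill fits, normalized to 50 nM calcitriol (100%) and DMSO (0%).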

[14] = target: Thyroid hormone receptor beta (Homo sapiens) (UniProt P10828); test: qHTS assay for small molecule antagonists of thyroid hormone receptor beta signaling (AID 588547; active = well fitted inhibition curve with a large enough effect in the signal ratio, with a control signal flat, not every such curve was filed as active; the % refers to the signal ratio;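 note: cells stimulated with 0.4 nM T3 agonist during compound exposure; series mostly up to about 77 µM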); conditions: TR-UAS-bla HEK293, beta-lactamase ratio, antagonist mode, 18 h
Summary of the method: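 Inhibition of T3-driven (0.4nM final) beta-lactamase reporter activity was measured over 0.59 nM to 92 uM compound after 18 h at 37 C. The cells were GripTite HEK293 TR-UAS-bla in charcoal/dextran-stripped serum, with CCF4 ratio read-out and IC50 from Hill fits.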

[15] = qHTS assay for small molecule activators of the p53 signaling pathway (AID 651743; active = well fitted activation curve with a large enough effect in the signal ratio, not every such curve was filed as active; the % refers to the signal ratio; note: series mostly up to about 92 µM); conditions: HCT-116 p53RE-bla, beta-lactamase FRET ratio, 16 h; activation: stronger effect = higher value
Summary of the method: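 Read-out is fluorescence intensity from the LiveBLAzer B/G FRET substrate, added for 2 hours at room temperature after HCT-116 p53RE-bla cells had been incubated with compounds for 16 hours at 37 C.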

[16] = qHTS assay for small molecule disruptors of the mitochondrial membrane potential - 5 hr assay (AID 651755; calls by dose curve; note: nearly all actives have a fitted effect of over 40% in size)
Summary of the method: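 HepG2, 2,000 cells/well, overnight attach; cpd or DMSO 5 hr, 37C/5% CO2; Mito-MPS 30 min 37C; fluor 490/535 + 540/590 nm.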

[17] = target: Tumor necrosis factor (Homo sapiens) (UniProt P01375); test: qHTS assay to identify small molecules that stimulate Tumor Necrosis Factor-alpha (TNF-alpha) secretion (AID 651757; active = well fitted curve in the direction sought with a large enough effect in the signal ratio; the % refers to the signal ratio)
Summary of the method: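 THP-1 cells (3000/well) exposed to compounds 17 hrs at 37 C. Secreted TNF-alpha detected by HTRF with cryptate- and XL665-labeled anti-TNF-alpha antibodies after 3 hr at room temperature.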

[18] = target: Nuclear receptor subfamily 1 group I member 2 (Rattus norvegicus) (UniProt Q9R1A7); test: qHTS assay for small molecule activators of the rat pregnane X receptor (rPXR) signaling pathway (AID 651751; call rule not given here); conditions: rPXR reporter cells, luciferase (One-Glo), 24 h
[19] = target: Glucocorticoid receptor (Homo sapiens) (UniProt P04150); test: qHTS assay for small molecule agonists of glucocorticoid receptor signaling (AID 588532; active = well fitted curve in the direction sought with a large enough effect in the signal ratio, with a control signal flat; the % refers to the signal ratio); conditions: HeLa MMTV-bla, beta-lactamase ratio, agonist, 18 h; stronger effect = higher value; percent of dexamethasone control, DMSO zero
Summary of the method: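 Agonist-mode qHTS: GRE-driven beta-lactamase in HeLa cells exposed 18 h to titrated compounds (up to 92 uM), then CCF4 ratio read after 2 h at RT; Hill-fitted EC50, efficacy relative to 0.1 uM dexamethasone.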

[20] = target: Glucocorticoid receptor (Homo sapiens) (UniProt P04150); test: qHTS assay for small molecule antagonists of glucocorticoid receptor signaling (AID 588533; active = well fitted inhibition curve with a large enough effect in the signal ratio, with a control signal flat, not every such curve was filed as active; the % refers to the signal ratio;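 note: cells stimulated with 2 nM dexamethasone as agonist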)
Summary of the method: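 Antagonist-mode qHTS: compound titrations added to GRE-bla HeLa cells, then dexamethasone 2 nM final; 18 h, 37 C. CCF4 FRET fluorescence normalized to dexamethasone and DMSO; IC50 from Hill fit.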

[21] = measured here: PEO1 parental Z-AUC

Peroxisome proliferator-activated receptor gamma (Homo sapiens), sequence (P37231 whole entry, looked up): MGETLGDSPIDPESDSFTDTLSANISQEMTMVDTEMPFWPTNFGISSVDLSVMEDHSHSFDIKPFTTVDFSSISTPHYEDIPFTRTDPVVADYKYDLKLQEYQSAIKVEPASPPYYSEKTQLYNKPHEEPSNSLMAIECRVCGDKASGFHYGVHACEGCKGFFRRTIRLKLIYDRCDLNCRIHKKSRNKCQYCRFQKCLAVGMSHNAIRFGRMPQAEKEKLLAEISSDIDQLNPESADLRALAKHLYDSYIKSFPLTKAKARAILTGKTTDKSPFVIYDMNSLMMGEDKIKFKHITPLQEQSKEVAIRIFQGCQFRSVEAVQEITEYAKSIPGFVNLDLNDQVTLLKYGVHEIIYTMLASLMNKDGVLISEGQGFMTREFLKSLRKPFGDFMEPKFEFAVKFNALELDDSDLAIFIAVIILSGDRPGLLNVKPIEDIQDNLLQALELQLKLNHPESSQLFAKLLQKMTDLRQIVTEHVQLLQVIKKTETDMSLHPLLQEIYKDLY
Cytochrome P450 3A4 (Homo sapiens), sequence (P08684 whole entry, looked up): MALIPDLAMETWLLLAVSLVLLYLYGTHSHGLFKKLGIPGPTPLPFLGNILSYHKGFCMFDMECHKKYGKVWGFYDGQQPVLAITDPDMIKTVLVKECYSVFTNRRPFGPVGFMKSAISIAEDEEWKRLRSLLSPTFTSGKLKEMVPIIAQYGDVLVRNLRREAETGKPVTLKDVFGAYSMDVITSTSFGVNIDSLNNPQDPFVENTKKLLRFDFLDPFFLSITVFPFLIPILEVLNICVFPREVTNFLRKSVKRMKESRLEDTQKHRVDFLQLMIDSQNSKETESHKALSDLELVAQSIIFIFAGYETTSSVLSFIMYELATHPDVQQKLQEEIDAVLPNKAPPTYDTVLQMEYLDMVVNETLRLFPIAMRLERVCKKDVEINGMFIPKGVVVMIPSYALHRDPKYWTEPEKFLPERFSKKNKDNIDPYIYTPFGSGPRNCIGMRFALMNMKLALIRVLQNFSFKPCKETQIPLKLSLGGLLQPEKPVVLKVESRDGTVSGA
Nuclear receptor subfamily 1 group I member 2 (Rattus norvegicus), sequence (Q9R1A7 whole entry, looked up): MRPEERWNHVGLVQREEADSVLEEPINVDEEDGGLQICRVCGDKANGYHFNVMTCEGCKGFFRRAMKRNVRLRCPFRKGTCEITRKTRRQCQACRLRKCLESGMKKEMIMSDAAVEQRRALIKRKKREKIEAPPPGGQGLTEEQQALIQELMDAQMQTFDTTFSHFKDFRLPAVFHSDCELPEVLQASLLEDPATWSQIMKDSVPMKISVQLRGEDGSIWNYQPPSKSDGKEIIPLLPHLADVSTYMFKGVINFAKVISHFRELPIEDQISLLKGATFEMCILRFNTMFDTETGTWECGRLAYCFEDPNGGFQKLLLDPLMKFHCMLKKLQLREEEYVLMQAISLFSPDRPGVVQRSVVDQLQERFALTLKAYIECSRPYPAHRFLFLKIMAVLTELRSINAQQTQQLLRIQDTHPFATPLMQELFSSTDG
Vitamin D3 receptor (Homo sapiens), sequence (P11473 whole entry, looked up): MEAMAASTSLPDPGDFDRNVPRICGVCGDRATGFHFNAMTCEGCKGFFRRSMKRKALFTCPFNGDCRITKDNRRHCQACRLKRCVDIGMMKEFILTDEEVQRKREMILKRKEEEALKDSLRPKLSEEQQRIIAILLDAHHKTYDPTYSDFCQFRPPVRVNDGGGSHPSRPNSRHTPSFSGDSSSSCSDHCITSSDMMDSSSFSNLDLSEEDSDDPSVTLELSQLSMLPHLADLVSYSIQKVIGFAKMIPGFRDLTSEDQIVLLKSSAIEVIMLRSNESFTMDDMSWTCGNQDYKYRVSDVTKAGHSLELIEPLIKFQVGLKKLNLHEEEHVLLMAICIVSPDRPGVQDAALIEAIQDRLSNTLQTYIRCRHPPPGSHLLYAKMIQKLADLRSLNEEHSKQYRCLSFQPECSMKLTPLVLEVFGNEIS
Thyroid hormone receptor beta (Homo sapiens), sequence (P10828 whole entry, looked up): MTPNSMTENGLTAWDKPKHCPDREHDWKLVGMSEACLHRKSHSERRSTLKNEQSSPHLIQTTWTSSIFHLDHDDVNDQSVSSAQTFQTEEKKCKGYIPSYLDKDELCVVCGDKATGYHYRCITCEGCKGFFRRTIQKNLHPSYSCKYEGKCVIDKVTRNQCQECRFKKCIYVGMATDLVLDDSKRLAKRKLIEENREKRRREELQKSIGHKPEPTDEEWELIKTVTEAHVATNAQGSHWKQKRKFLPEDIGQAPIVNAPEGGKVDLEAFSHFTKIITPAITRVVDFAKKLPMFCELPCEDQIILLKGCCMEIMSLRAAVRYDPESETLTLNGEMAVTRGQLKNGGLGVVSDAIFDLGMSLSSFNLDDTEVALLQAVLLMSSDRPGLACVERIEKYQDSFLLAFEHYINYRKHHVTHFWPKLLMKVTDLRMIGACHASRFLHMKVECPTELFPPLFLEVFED
Glucocorticoid receptor (Homo sapiens), sequence (P04150 whole entry, looked up): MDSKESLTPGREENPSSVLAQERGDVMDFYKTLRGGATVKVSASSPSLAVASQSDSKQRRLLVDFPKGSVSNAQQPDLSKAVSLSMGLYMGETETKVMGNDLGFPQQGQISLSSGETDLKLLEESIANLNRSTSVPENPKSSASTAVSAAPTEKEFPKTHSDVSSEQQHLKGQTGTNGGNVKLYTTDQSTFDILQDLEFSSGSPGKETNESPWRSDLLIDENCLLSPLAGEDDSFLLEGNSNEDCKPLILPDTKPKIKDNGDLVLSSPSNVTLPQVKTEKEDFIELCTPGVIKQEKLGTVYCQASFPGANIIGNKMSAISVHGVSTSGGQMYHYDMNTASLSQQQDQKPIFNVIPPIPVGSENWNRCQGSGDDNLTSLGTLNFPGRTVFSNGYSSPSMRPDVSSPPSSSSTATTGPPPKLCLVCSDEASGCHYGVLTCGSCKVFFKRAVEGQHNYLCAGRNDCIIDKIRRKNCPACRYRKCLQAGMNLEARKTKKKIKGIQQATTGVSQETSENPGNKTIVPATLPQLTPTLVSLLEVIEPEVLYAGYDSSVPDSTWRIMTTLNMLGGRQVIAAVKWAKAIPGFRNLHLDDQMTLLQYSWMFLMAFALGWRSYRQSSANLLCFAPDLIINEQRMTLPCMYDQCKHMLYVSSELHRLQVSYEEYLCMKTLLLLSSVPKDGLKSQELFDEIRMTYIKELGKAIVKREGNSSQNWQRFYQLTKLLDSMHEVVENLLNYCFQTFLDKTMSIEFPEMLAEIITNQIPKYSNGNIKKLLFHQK
Tumor necrosis factor (Homo sapiens), sequence (P01375 whole entry, looked up): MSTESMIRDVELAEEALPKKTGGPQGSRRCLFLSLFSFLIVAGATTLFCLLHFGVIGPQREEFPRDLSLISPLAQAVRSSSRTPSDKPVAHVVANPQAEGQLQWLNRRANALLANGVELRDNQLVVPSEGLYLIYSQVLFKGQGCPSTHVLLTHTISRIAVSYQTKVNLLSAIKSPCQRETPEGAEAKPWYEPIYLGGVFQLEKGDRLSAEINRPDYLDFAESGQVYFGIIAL

## CCC(C)CCCCC(=O)NC(CCN)C(=O)NC(C(=O)NC(CCN)C(=O)NC1CCNC(=O)C(C(C)O)NC(=O)C(CCN)NC(=O)C(CCN)NC(=O)C(CC(C)C)NC(=O)C(Cc2ccccc2)NC(=O)C(CCN)NC1=O)C(C)O (configuration not stated) ({Octanoyl(6-Me)}-[Dab]T[Dab][Dab][Dab]FL[Dab][Dab]T; lactam 4-C; configuration not given here)
[1]
  Potency: inactive

## Nc1nc(-c2ccc(Cl)c(Cl)c2)c(-c2ccncc2)s1
[1]
  Potency: 0.794 µM (active)

## CN(C)CCCOc1ccc(-c2ccc3ncc4c(c3c2)n(C2CCOCC2)c(=O)n4C)cn1
[2]
  Potency: 3.01 µM (active)
[2]; [21]
  Z-AUC: -1.35
[2]; measured here: PEO4 Z-AUC
  Z-AUC: -1.31

## O[C@@H]([C@H](O)[C@@H](O)CBr)[C@@H](O)CBr
[3]
  outcome: inactive
[4]
  outcome: inactive
[5]
  outcome: inactive
[1]
  Potency: inactive
[6]
  Potency: inactive
[7]
  Potency: inactive
[8]
  Potency: inactive
[9]
  Potency: inactive
[10]
  Potency: inactive
[11]
  Potency: inactive
[12]
  outcome: inactive
[13]
  outcome: inactive
[14]
  activity change % (negative = inhibition): -6.77% (inactive)
[15]
  activation: 4.39% (inactive)
[16]
  Potency: inactive
[17]
  outcome: inactive
[18]
  max response: 0.919% (inactive)

## O=C(/C=C/c1ccc(Cl)cc1)N1CCC2(CC1)CN(Cc1ccc(Cl)c(Cl)c1)C(=O)O2
[2]
  Z-AUC: 1.05 (inactive)
[2]; [21]
  Z-AUC: -0.18
[2]; measured here: PEO4 Z-AUC
  Z-AUC: 0.00813

## CC1(C)S[C@@H]2[C@H](NC(=O)COc3ccccc3)C(=O)N2[C@H]1C(=O)O
[19]
  activation: 10.3% (inactive)
[12]
  outcome: inactive
[13]
  outcome: inactive
[15]
  activation: -0.552% (inactive)
[18]
  max response: -0.437% (inactive)

## O=C(O)c1ccccc1C(c1ccc(O)cc1)c1ccc(O)cc1
[3]
  outcome: inactive
[4]
  outcome: inactive
[5]
  outcome: inactive
[1]
  Potency: inactive
[6]
  Potency: inactive
[7]
  Potency: inactive
[8]
  Potency: inactive
[9]
  Potency: inactive
[10]
  Potency: inactive
[11]
  Potency: inactive
[19]
  activation: -2.81% (inactive) and -6.49% (inactive)
[20]
  Potency: inactive
[12]
  outcome: inactive
[14]
  activity change % (negative = inhibition): 4.41% (inactive) and 9.59% (inactive)
[17]
  outcome: inactive
[18]
  max response: 0.601% (inactive) and -3.77% (inactive)

## CONC(=O)c1ccccc1Nc1cc(Nc2cc(C)nn2C(C)C)ncc1Cl
[2]
  Z-AUC: 0.959 (inactive)
[2]; [21]
  Z-AUC: 0.188
[2]; measured here: PEO4 Z-AUC
  Z-AUC: 0.196

## CCO[Si](CCCN)(OCC)OCC
[3]
  outcome: inactive
[4]
  outcome: inactive
[5]
  outcome: inactive
[1]
  Potency: inactive
[6]
  Potency: inactive
[7]
  Potency: inactive
[8]
  Potency: inactive
[9]
  Potency: inactive
[10]
  Potency: inactive
[11]
  Potency: inactive
[19]
  activation: 5.03% (inactive) and 9.33% (inactive)
[20]
  Potency: inactive
[12]
  outcome: inactive
[13]
  outcome: inactive
[15]
  activation: -1.64% (inactive) and -2.02% (inactive)
[16]
  Potency: inactive
[17]
  outcome: inactive
[18]
  max response: -3.96% (inactive) and 0.794% (inactive)
